{
  "source": "PubChem BioAssay AID588453",
  "about": "(National Center for Advancing Translational Sciences (NCATS), 2011)",
  "note": "Screen size: about 390,000 compounds; about 4,000 (1%) were called active. Inconclusive results (about 4%) are left out. Calls come from the whole dose curve; as a rule, active = well fitted inhibition curve with a large enough effect; inconclusive = small, poorly fitted or top-dose-only effect; inactive = no such curve, though single readings can be large or run the other way. The list comes from a sample in which actives are over-represented; it also holds similar structures and randomly drawn compounds. A call without a number means that no potency is given here. Potency is the fitted concentration of half-maximal effect.",
  "data": [
    {"target": "Thioredoxin reductase 1, cytoplasmic (Rattus norvegicus) (UniProt O89049)", "sequence (O89049 whole entry, looked up)": "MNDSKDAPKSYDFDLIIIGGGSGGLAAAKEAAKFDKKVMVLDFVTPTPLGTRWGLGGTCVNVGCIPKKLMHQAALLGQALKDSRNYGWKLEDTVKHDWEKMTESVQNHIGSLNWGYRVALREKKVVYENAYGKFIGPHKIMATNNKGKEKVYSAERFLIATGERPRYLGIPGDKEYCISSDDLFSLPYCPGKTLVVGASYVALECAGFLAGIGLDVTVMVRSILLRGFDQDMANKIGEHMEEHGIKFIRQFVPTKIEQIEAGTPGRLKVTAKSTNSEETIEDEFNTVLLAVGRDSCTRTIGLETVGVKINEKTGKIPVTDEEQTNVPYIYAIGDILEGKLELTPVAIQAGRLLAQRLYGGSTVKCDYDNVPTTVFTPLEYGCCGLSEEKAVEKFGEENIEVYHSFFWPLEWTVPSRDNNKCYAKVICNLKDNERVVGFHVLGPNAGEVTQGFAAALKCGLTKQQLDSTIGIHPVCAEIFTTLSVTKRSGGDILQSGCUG", "test": "qHTS Assay for Inhibitors of Mammalian Selenoprotein Thioredoxin Reductase 1 (TrxR1): qHTS; note: nearly all actives have a fitted effect of over 65% in size", "conditions": "recombinant rTrxR1, NADPH fluorescence consumption, selenite substrate; series mostly up to 114 µM", "in_short": "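Rat TrxR1 (90 nM in the dispensed reagent) was pre-reduced with 400 uM NADPH for 5 min at room temperature, then incubated with compound for 15 min. After 400 uM selenite was added, NADPH fluorescence (Ex 340/Em 450 nm) was followed for 8 min.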", "values": [
      {"smiles": "O=C(Cc1ccccc1)Nc1sc2c(c1C(=O)Nc1ccc(Br)cc1)CCC2", "Potency": "inactive"},
      {"smiles": "CCN1CCC(O)(/C=C/c2ccc(C)cc2)C(C(=O)/C=C/c2ccc(C)cc2)C1", "note": "(stereo not drawn)", "Potency": "1.26 µM (active)"},
      {"smiles": "CN(C)/C=C1/Nc2ccccc2C1=O", "Potency": "35.5 µM (active)"},
      {"smiles": "CN(C)C1=C2C=CC=CC2/C(=C2/C=Cc3ccccc32)C=C1", "note": "(stereo not drawn)", "Potency": "inactive"},
      {"smiles": "COC(=O)C1=C(C)N(c2ccc(C)cc2)/C(=C/c2ccc(O)cc2)C1=O", "Potency": "inactive"},
      {"smiles": "O=C(CC(n1cncn1)C(Cl)(Cl)Cl)c1ccc([N+](=O)[O-])cc1", "note": "(stereo not drawn)", "Potency": "3.55 µM (active)"},
      {"smiles": "Cc1cc(C)cc(NC(=O)CSc2nc3nccnc3c(=O)n2CCc2c[nH]c3ccccc23)c1", "Potency": "inactive"},
      {"smiles": "COc1cc(C2c3cc4c(cc3C(O)C3COC(=O)C23)OCO4)cc(OC)c1OC", "note": "(stereo not drawn)", "Potency": "inactive"},
      {"smiles": "O=C1/C(=C\\c2cccnc2)CN(Cc2ccccc2)C/C1=C\\c1cccnc1", "Potency": "50.1 µM (active)"},
      {"smiles": "CC1=C(C(=O)OCC2CCCCC2)C(c2c(F)cccc2Cl)CC(=O)N1", "note": "(stereo not drawn)", "Potency": "inactive"},
      {"smiles": "COC(=O)c1c(NC(=O)CCCOc2ccccc2)sc2c1CCC(C)C2", "note": "(stereo not drawn)", "Potency": "inactive"},
      {"smiles": "Cc1cc(C)c(NC(=O)c2cc3sc(Cl)cc3n2C)c(C)c1", "Potency": "inactive"},
      {"smiles": "COc1ccccc1NC(=O)c1oc2ccccc2c1NC(=O)COc1ccccc1OC", "Potency": "inactive"},
      {"smiles": "COc1cccc(C(=O)NC2=NC(c3ccc(N(C)C)cc3)CC(=O)N2)c1", "note": "(stereo not drawn)", "Potency": "inactive"},
      {"smiles": "O=C(CNS(=O)(=O)c1cccs1)N1CCN(c2ccccc2Cl)CC1", "Potency": "inactive"},
      {"smiles": "Cc1cccc(CSc2nc3ccncc3n2CC(=O)N(C)C2CCCCC2)c1", "Potency": "inactive"},
      {"smiles": "COc1ccc(NC(=O)C(c2ccccc2)N2Cc3ccccc3C2=O)cc1", "note": "(stereo not drawn)", "Potency": "inactive"},
      {"smiles": "CCOC(=O)c1c(-c2ccc(C)cc2C)csc1NC(=O)CSc1nnnn1C", "Potency": "inactive"},
      {"smiles": "CCOC(=O)c1nnn(CC(=O)NC(=O)Nc2ccccc2F)c1C(=O)OCC", "Potency": "inactive"},
      {"smiles": "Fc1cccc(-n2ncc3c2ncn2nc(-c4ccccc4Cl)nc32)c1", "Potency": "inactive"},
      {"smiles": "COc1ccc(C(=O)COC(=O)CNC(=O)c2cccs2)cc1Br", "Potency": "inactive"},
      {"smiles": "CCCc1[nH]nc2c1C(c1ccc(Br)s1)C(C#N)=C(N)O2", "note": "(stereo not drawn)", "Potency": "44.7 µM (active)"},
      {"smiles": "O=C(CSc1ccc(-c2cccs2)nn1)Nc1ccccc1F", "Potency": "inactive"},
      {"smiles": "CCN(c1ccc(Cl)cc1)S(=O)(=O)c1nnc(NC(=O)c2ccco2)s1", "Potency": "inactive"},
      {"smiles": "O=C(NNC1CC(=O)N(c2cccc(Cl)c2)C1=O)c1cccnc1", "note": "(stereo not drawn)", "Potency": "inactive"},
      {"smiles": "CCn1c(/C=C/c2ccc([N+](=O)[O-])o2)nc2ccccc2c1=O", "Potency": "3.16 µM (active)"},
      {"smiles": "CCc1ccccc1NC(=O)c1ccc2nc(CCc3ccccc3)oc2c1", "Potency": "inactive"},
      {"smiles": "C1=C(N2CCOCC2)/C(=C/c2nc3ccccc3[nH]2)CC1", "Potency": "15.8 µM (active)"},
      {"smiles": "Cc1cc(C)nc(NNC2=CC(=O)CC(C)(C)C2)n1", "Potency": "14.1 µM (active)"},
      {"smiles": "CC(C)N(C(=O)CN1CCN(S(=O)(=O)c2ccc(Br)s2)CC1)C(C)C", "Potency": "inactive"},
      {"smiles": "C=CCNC(=O)c1ccc2nc(-c3ccco3)c(-c3ccco3)nc2c1", "Potency": "7.94 µM (active)"},
      {"smiles": "COc1ccccc1CNC(=O)C(Cc1ccccc1)NS(=O)(=O)c1ccc2c(c1)oc(=O)n2C", "note": "(stereo not drawn)", "Potency": "inactive"},
      {"smiles": "CCOC(=O)c1scc(-c2ccccc2)c1S(=O)(=O)Nc1ccccc1F", "Potency": "inactive"},
      {"smiles": "Cc1ccc(-n2c(=O)cc(N3CCN(Cc4ccccc4)CC3)[nH]c2=O)cc1", "Potency": "inactive"},
      {"smiles": "O=S(=O)(c1ccccc1)c1nc(Cc2ccccc2)oc1N1CCOCC1", "Potency": "1.58 µM (active)"},
      {"smiles": "COc1cc(OC)c(OC)cc1/C=C/c1nc2ccccc2c(=O)n1-c1ccc(Br)c(C)c1", "Potency": "inactive"},
      {"smiles": "COc1ccc(NC(=O)c2ccc3nc(CCc4ccccc4)oc3c2)c(OC)c1", "Potency": "inactive"},
      {"smiles": "O=C(Nc1ccccc1)c1ccccc1OCc1ccccc1", "Potency": "inactive"},
      {"smiles": "O=C(CSc1nnc(-c2cccnc2)n1Cc1ccco1)c1ccc(Cl)c(Cl)c1", "Potency": "44.7 µM (active)"},
      {"smiles": "O=C(NCc1ccccc1Cl)C1=Cc2cc(Br)ccc2OC1", "Potency": "inactive"},
      {"smiles": "CC(C)(C)OC(=O)N(Cc1ccco1)S(=O)(=O)c1ccccc1Br", "Potency": "inactive"},
      {"smiles": "C/C(=N\\Nc1cccc(C(=O)O)c1)c1ccc2c(c1)Nc1ccccc1S2", "Potency": "inactive"},
      {"smiles": "COc1cc(-n2c(C)nc3cc(C(=O)NCc4ccco4)ccc32)cc(OC)c1OC", "Potency": "inactive"},
      {"smiles": "CCOc1ccc(NC(=O)CN(Cc2ccccc2)S(=O)(=O)c2ccc(Cl)cc2)cc1", "Potency": "inactive"},
      {"smiles": "COc1ccc(Cl)cc1NC(=O)CCn1c(=O)c2cccn2c2ccccc21", "Potency": "inactive"},
      {"smiles": "O=C(O)/C(=C/c1cccnc1)NC(=O)c1ccccc1", "Potency": "inactive"},
      {"smiles": "CSc1nc(-c2ccc(F)cc2)nc2c1Cc1c(CO)cnc(C)c1O2", "Potency": "inactive"},
      {"smiles": "COc1ccc(Cn2c(=O)n(-c3ccccc3C)c(=O)c3c4c(sc32)CN(C(C)=O)CC4)cc1", "Potency": "inactive"},
      {"smiles": "CCc1nn(CC(=O)Nc2cccc(C)c2C)c(=O)c2cc3sccc3n12", "Potency": "inactive"},
      {"smiles": "Cn1c(=O)c([N+](=O)[O-])c(Oc2ccccc2)c2ccccc21", "Potency": "2.24 µM (active)"},
      {"smiles": "CN(Cc1ccccc1)c1ccc(/C=C/c2ccnc3ccccc23)cc1", "Potency": "inactive"},
      {"smiles": "CCOc1ccc(C2CC(=O)c3c([nH]c(C(=O)OCc4ccccc4)c3C)C2)cc1", "note": "(stereo not drawn)", "Potency": "inactive"},
      {"smiles": "O=C(NC(=S)Nc1ccc(Br)cc1F)C1CCCCC1", "Potency": "inactive"},
      {"smiles": "Cc1ccc(/C=C/C(=O)OCC(=O)NCc2ccc(Cl)cc2)o1", "Potency": "inactive"},
      {"smiles": "Cc1cccc(C(=O)O)c1[N+](=O)[O-]", "Potency": "inactive"},
      {"smiles": "O=C1C2C(c3ccccc3)CC=CC2C(c2ccoc2)N1Cc1ccccc1", "note": "(stereo not drawn)", "Potency": "inactive"},
      {"smiles": "COc1ccc(-n2c(SC)nc(O)cc2=O)cc1", "Potency": "inactive"},
      {"smiles": "Cn1c(SCC(=O)Nc2cccc(NC(=O)c3cccs3)c2)nnc1-c1ccncc1", "Potency": "inactive"},
      {"smiles": "CCOc1ccc(C(CC(=O)O)NC(=O)COc2ccccc2)cc1", "note": "(stereo not drawn)", "Potency": "inactive"},
      {"smiles": "Cc1cccc(S(=O)(=O)c2cn(Cc3ccccc3)c3cc(N4CCOCC4)c(F)cc3c2=O)c1", "Potency": "inactive"},
      {"smiles": "Cc1ccc(C2c3[nH]c4ccccc4c3CCN2C(=O)c2cccc(C)c2)cc1", "note": "(stereo not drawn)", "Potency": "inactive"},
      {"smiles": "Cc1cccc(C(CC(=O)NCC2(c3ccccc3)CCCC2)c2ccccc2)c1O", "note": "(stereo not drawn)", "Potency": "inactive"},
      {"smiles": "Cc1ccc2oc(=O)c3cnn(CC(=O)NCc4ccccc4Cl)c3c2c1", "Potency": "inactive"}
    ]}
  ]
}
